Rows were chosen to be rich in hits. Some 1.3% of all compounds tested hit in one or more screens of this group.
SDO1 yeast rescue: sdo1-depleted yeast growth rescue; S. cerevisiae sdo1-depleted JHY4D growth rescue, OD600 30 h; hits give high values; pdr5 snq2 efflux-pump mutant strain; z-score at 10 µM; 0.21% of 140,000 active; AID 817;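 active = z-score above 3 at both the 24 hr and the 30 hr optical density reads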;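 also: z-score against mean and SD of all compound wells on the same plate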
MRP resist rev: reverses drug resistance mediated by MRP; differential viability (reversal), % at 10 µM; AID 602; 0.04% of 85,000 active; H69AR cells + 2 uM doxorubicin, CellTiter-Glo, 72 h;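 active = viability drop by adding the cancer drug above about 55%, with treated viability meeting a 40% cutoff, limit read from the data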;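 also: viability without doxorubicin minus viability with 2 µM doxorubicin for each compound; larger differential means the compound sensitizes cells more to doxorubicin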
Mac1 fbg inh: inhibitors of human CD11b/CD18 binding to fibrinogen. inhibition, % at 10 µM. K562 CD11b/CD18 adhesion to fibrinogen, ATPlite luminescence; Mn2+ added to activate the integrin. AID 1497. 0.54% of 93,000 active. P05107+P11215;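 active = primary inhibition of 50% or more at 10 µM, then 40% or more on retest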
Target sequence (P05107 whole entry, looked up, other chains not shown): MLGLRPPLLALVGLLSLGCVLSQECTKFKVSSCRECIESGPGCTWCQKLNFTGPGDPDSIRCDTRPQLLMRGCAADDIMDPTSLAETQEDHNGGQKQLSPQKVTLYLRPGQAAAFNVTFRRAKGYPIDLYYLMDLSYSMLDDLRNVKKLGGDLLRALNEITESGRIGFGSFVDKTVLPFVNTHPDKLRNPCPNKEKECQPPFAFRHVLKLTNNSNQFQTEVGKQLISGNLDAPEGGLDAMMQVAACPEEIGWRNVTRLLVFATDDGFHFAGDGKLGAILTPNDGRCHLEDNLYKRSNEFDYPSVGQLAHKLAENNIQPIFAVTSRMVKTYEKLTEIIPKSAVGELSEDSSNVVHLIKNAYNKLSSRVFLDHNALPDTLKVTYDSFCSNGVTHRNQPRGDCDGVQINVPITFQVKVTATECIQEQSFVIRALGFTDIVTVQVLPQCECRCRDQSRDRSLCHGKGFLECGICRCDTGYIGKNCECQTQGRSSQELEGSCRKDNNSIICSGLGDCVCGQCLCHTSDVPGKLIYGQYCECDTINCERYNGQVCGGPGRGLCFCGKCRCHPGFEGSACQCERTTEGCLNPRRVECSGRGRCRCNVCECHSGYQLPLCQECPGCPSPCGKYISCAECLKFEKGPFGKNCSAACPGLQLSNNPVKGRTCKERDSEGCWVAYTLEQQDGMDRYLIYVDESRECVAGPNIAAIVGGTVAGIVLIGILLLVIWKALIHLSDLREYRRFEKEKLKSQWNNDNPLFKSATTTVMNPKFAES
Mac1 fbg enh: enhancers of human CD11b/CD18 binding to fibrinogen | P05107+P11215 | K562 CD11b/CD18 adhesion to fibrinogen, ATPlite luminescence | activation, % at 10 µM | 0.07% of 93,000 active;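 active = 10 µM primary screen giving 50% or more activity, confirmed by 40% or more on retest at that dose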
MRP1 act: activates MRP-1; H69AR cells + doxorubicin, viability rescue, CellTiter-Glo; viability increase, % at 10 µM; 0.61% of 140,000 active; AID 799;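 active = viability gain under doxorubicin at or above a set limit, the compound median plus 3 SD, cut at about 4.7% in these data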;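 also: MRP-1 overexpressing cells given doxorubicin 25 µM after compound pretreatment; 18-22 h compound pretreatment then 72 h with doxorubicin before readout; 0% = doxorubicin-only wells and 100% = vehicle-treated cells without doxorubicin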
Phagocytosis inh: blocks phagocytosis by macrophages; J774A.1 macrophage IgG-bead phagocytosis, imaging; inhibition, % at 5 µM; 0.07% of 110,000 active; AID 1029;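 active = inhibition above the mean of the plate negative controls plus 5 SD, cut at about 13% in these data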;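 also: phagocytic index as fraction of beads internalized from green versus red external bead signal; plate controls were DMSO negative control for no effect and cytochalasin-D positive control for full effect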
Numbers without * were called inactive; [ ] = dose if it differs, or a comment.

Results for CCCN1C(=O)/C(=N\OCC(=O)Nc2ccc(C(C)C)cc2)c2ccccc21 ?
SDO1 yeast rescue: -0.64; MRP1 act: 6.5*; Phagocytosis inh: -14

What do the screens show for `Cc1ccc(Nc2cc(C)nc(NCc3ccccc3)n2)cc1`?
SDO1 yeast rescue: -0.8; MRP1 act: -5; Phagocytosis inh: -8

How did Cn1c(=O)n(C/C=C/c2ccccc2)c(=O)c2c1nc1n2CCCN1c1ccc(F)cc1 do in these assays?
SDO1 yeast rescue: 0.15; MRP resist rev: 4; Mac1 fbg inh: 12; Mac1 fbg enh: -1; MRP1 act: 5.3*; Phagocytosis inh: 0

What do the screens show for `O=C(c1ccc(COc2ccc(Br)cc2)o1)N1N=C(C(F)F)CC1(O)C(F)F` (configuration not stated)?
SDO1 yeast rescue: -1.7; MRP1 act: 5.5*; Phagocytosis inh: -6

How did O=[N+]([O-])c1ccc(O)c2ncccc12 do in these assays?
SDO1 yeast rescue: -2.5; MRP1 act: -3

What do the screens show for `O=C(COC(=O)c1ccc(N2CCCC2=O)cc1)NCc1ccco1`?
SDO1 yeast rescue: 1; MRP resist rev: -2; Mac1 fbg inh: -11; Mac1 fbg enh: -3; MRP1 act: 0; Phagocytosis inh: 1

How did CCOC(=O)C(=O)NC(C)CCc1ccccc1 (configuration not stated) do in these assays?
SDO1 yeast rescue: 1.6; MRP1 act: -1; Phagocytosis inh: -3

How did CCn1nnc(NC(=O)COc2ccc(C3CCCCC3)cc2)n1 do in these assays?
SDO1 yeast rescue: -0.04; MRP resist rev: 10; Mac1 fbg inh: 74*; Mac1 fbg enh: -9; MRP1 act: 2; Phagocytosis inh: -1

What do the screens show for `O=C(NCc1nnc2c3ccccc3c(-c3ccccc3)nn12)c1ccccc1Cl`?
SDO1 yeast rescue: -0.34; MRP1 act: 0; Phagocytosis inh: -7

What do the screens show for `CC(C)(C)c1ccc(-c2nnc3sc(-c4ccncc4)nn23)cc1`?
SDO1 yeast rescue: -0.55; Mac1 fbg inh: 1; Mac1 fbg enh: 0; MRP1 act: -2; Phagocytosis inh: -5

What do the screens show for `COC(=O)CSC1=NS(=O)(=O)c2ccccc21`?
SDO1 yeast rescue: -1.2; MRP resist rev: -23; Mac1 fbg inh: 69; Mac1 fbg enh: -8; MRP1 act: 0; Phagocytosis inh: 1

How did Cc1ccc(S(=O)(=O)N(C)c2ccc(C(=O)N3CCN(Cc4ccc5c(c4)OCO5)CC3)cc2)cc1 do in these assays?
SDO1 yeast rescue: -0.45; MRP resist rev: -11; Mac1 fbg inh: 61*; Mac1 fbg enh: -9; MRP1 act: -5; Phagocytosis inh: 0

How did CCNc1ccc(C(=O)OCC(=O)c2cc(C)n(Cc3ccc4c(c3)OCO4)c2C)cc1[N+](=O)[O-] do in these assays?
SDO1 yeast rescue: 0.09; MRP1 act: 5.2*; Phagocytosis inh: -5

How did Cc1cccc(NC(=S)N(C)C2(c3ccccc3Cl)CCCCC2=O)c1 (configuration not stated) do in these assays?
SDO1 yeast rescue: -0.75; Mac1 fbg inh: 8; Mac1 fbg enh: 6; MRP1 act: 0; Phagocytosis inh: 33*[artifact]

How did C=CCN(CC=C)S(=O)(=O)c1ccc2nsnc2c1 do in these assays?
SDO1 yeast rescue: 0.73; MRP resist rev: 4; Mac1 fbg inh: -14; Mac1 fbg enh: 0; MRP1 act: -2; Phagocytosis inh: 1

Results for CN(CC(=O)N1CCN(c2cccc(Cl)c2)CC1)S(=O)(=O)c1cccs1 ?
SDO1 yeast rescue: 0.98; MRP resist rev: 5; Mac1 fbg inh: 9; Mac1 fbg enh: -3; MRP1 act: -1

What do the screens show for `NNC(=O)CNC(c1ccccc1)c1cc(Br)ccc1NC(=O)c1cccc(Cl)c1` (configuration not stated)?
SDO1 yeast rescue: -0.19; MRP1 act: 11*; Phagocytosis inh: 4

Results for CCOC(=O)c1sc(NC(=O)c2cc(-c3ccccc3C)nc3ccccc23)c(C#N)c1C ?
SDO1 yeast rescue: 0.1; Mac1 fbg inh: 93*; Mac1 fbg enh: -7; MRP1 act: -7; Phagocytosis inh: 2

Source: PubChem BioAssay (several laboratories)
